This is part of a sample that, as a whole, favours compounds with a hit. Of some 79,000 tested, about 15% had one in any assay. A number with no mark means an inactive call. Calls of active or inactive are those of the source. Cut-off read from the data, not from the text of the source: active = growth inhibition above about 70%; inactive = the rest.
Tests used:
[1] = NCI Yeast Anticancer Drug Screen. Data for the rad50 strain (AID 155);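 note: 0% = growth of vehicle-only cultures of the same strain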; conditions: S. cerevisiae rad50 strain growth inhibition, active compounds read high
Method in brief: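 Growth of the mutant yeast was measured after compound exposure and referenced to vehicle-treated cultures.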

[2] = NCI Yeast Anticancer Drug Screen. Data for the mec2-1 strain (AID 157); conditions: S. cerevisiae mec2-1 strain, active compounds read high
Method in brief: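 Growth inhibition is read against vehicle-treated controls after compound exposure of the mec2-1 yeast strain, which is defective in DNA damage repair or cell cycle control.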

[3] = NCI Yeast Anticancer Drug Screen. Data for the sgs1 mgt1 strain (AID 161);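 note: 0% = growth of cultures given vehicle only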; conditions: S. cerevisiae sgs1 mgt1 strain, active compounds read high
Method in brief: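 Yeast cells carrying a defined DNA-repair defect were exposed to test compounds. Growth inhibition was measured relative to vehicle-treated controls.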

[4] = NCI Yeast Anticancer Drug Screen. Data for the cln2 rad14 strain (AID 165);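 note: 0% = growth equal to vehicle treated cultures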; conditions: S. cerevisiae cln2 rad14 strain, active compounds read high
Method in brief: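 Growth inhibition, relative to vehicle-treated controls, is the read-out. The test organism is a yeast strain with defined genetic alterations, cln2 rad14.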

[5] = NCI Yeast Anticancer Drug Screen. Data for the bub3 strain (AID 167); conditions: S. cerevisiae bub3 mutant strain, active compounds read high
Method in brief: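 Whole-cell yeast assay. The mutant strain was incubated with compounds, and growth inhibition was determined by comparison with vehicle-treated cells.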

[6] = NCI Yeast Anticancer Drug Screen. Data for the mlh1 rad18 strain (AID 175); conditions: S. cerevisiae mlh1 rad18 strain growth inhibition, active compounds read high
Method in brief: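 Cells of a genetically altered yeast strain, deficient in DNA damage repair, were treated with compound. Their growth was then compared with that of vehicle-treated cultures to give inhibition.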

[7] = at 5.0 µM (retest, dose inferred, filed as 0.5)
[8] = at 50.0 µM (retest, dose inferred, filed as 5.0)

Compound | growth inhibition [1, 7] | growth inhibition [1, 8] | growth inhibition ([1]; at 50.0 µM) | growth inhibition [2, 7] | growth inhibition [2, 8] | growth inhibition ([2]; at 50.0 µM) | growth inhibition [3, 7] | growth inhibition [3, 8] | growth inhibition ([3]; at 50.0 µM) | growth inhibition [4, 7] | growth inhibition [4, 8] | growth inhibition ([4]; at 50.0 µM) | growth inhibition [5, 7] | growth inhibition [5, 8] | growth inhibition ([5]; at 50.0 µM) | growth inhibition [6, 7] | growth inhibition [6, 8] | growth inhibition ([6]; at 50.0 µM)
CN(C)C1CCC2C3CC=C4CC(OC=O)CCC4(C)C3CCC21C (configuration not stated) | -1% | 48% | 71.2% (active) | 2% | 42% | 17.3% | 2% | 60% | 65.5% | 17% | 83% (active) | 76.4% (active) | 0% | 86% (active) | 48.8% | -11% | 52% | 45.7%
CC(=O)/C(=C/n1c(=S)[nH]c2ccc([N+](=O)[O-])cc21)C(=O)Nc1ccc(Cl)cc1 | 1% | -1% | 10.9% | -9% | 2% | 6.75% | 0% | -5% | 16.7% | -21% | -17% | 46.4% | -4% | -2% | 15.6% | 1% | -2% | 22.3%
CC12C=C3CC(OC(=O)c4ccccc4)CCC3(O1)c1ccccc12 (configuration not stated) | 2% | 69% | 84.8% (active) | -1% | 77% (active) | 91.5% (active) | 1% | 80% (active) | 90.1% (active) | 3% | 2% | 10.1% | 4% | 76% (active) | 79.3% (active) | 1% | 76% (active) | 76% (active)
COC(=O)C1=C(NC(=O)Nc2ccc(Cl)cc2)OC(C)(C)C1c1ccc(Cl)cc1 (configuration not stated) | 87% (active) | 88% (active) | 96.5% (active) | 94% (active) | 94% (active) | 98% (active) | 85% (active) | 92% (active) | 97.1% (active) | 80% (active) | 87% (active) | 94.8% (active) | 89% (active) | 89% (active) | 95.4% (active) | 85% (active) | 89% (active) | 96.8% (active)
Clc1ccccc1C(Cc1c(Cl)cccc1Cl)Cn1ccnc1 (configuration not stated) | 74% (active) | 78% (active) | 99.8% (active) | 58% | 78% (active) | 99.8% (active) | 70% (active) | 91% (active) | 99.8% (active) | 62% | 86% (active) | 98.8% (active) | 75% (active) | 95% (active) | 99.7% (active) | 77% (active) | 92% (active) | 99.8% (active)
O=[N+]([O-])c1ccc(O)c(/C=N\NC(=S)Nc2ccc3cn[nH]c3c2)c1 | -2% | 33% | 74.3% (active) | 1% | 20% | 47.2% | 11% | 37% | 41.2% | -17% | 37% | 32.6% | -2% | 52% | 49.1% | 12% | 41% | 30.8%
O=Cc1ccc(/C=N\Nc2ccccc2)cc1 | 1% | 12% | 82.3% (active) | -5% | 0% | 33.2% | -3% | -4% | 41.9% | 1% | 7% | 34.1% | -1% | 12% | -9.55% | 4% | 30% | 92.3% (active)
COc1ccc(-c2c3ccccc3[n+](-c3ccccc3)c3ccccc23)cc1 | 98% (active) | 99% (active) | 99.6% (active) | 99% (active) | 100% (active) | 99.5% (active) | 99% (active) | 100% (active) | 99.5% (active) | 96% (active) | 99% (active) | 99.2% (active) | 99% (active) | 99% (active) | 99.2% (active) | 99% (active) | 99% (active) | 99.3% (active)
C/C(=N/O)c1cccc(C(F)(F)F)c1 | -150% | -146% | 7.15% | -50% | -58% | 14.3% | -64% | -63% | -6.55% | -63% | -84% | 35.6% | -66% | -92% | 34.6% | -128% | -127% | 19.2%
C=C(C)[P+](C)(c1ccccc1)c1ccccc1 | -12% | 25% | 72.7% (active) | -12% | 6% | 0.95% | -8% | 22% | 28.9% | 1% | -2% | 4.4% | -18% | 6% | -9.3% | -4% | 4% | 29.3%
c1ccc(C2=NC(=c3ccc(=C4N=C(c5ccccc5)C(c5ccccc5)=N4)cc3)N=C2c2ccccc2)cc1 | 3% | 44% | 86.6% (active) | 3% | 17% | 65.6% | -2% | 48% | 59.9% | 7% | 5% | 29.6% | 3% | 8% | 51.3% | 1% | 19% | 93.7% (active)
CC=CCOc1cc(NC(=S)OC(C)C)ccc1Cl (mixture of isomers) | 28% | 94% (active) | 79.2% (active) | 18% | 97% (active) | 89.2% (active) | 31% | 92% (active) | 88.4% (active) | 22% | 96% (active) | 90% (active) | 27% | 97% (active) | 89.7% (active) | 25% | 96% (active) | 85.8% (active)
COc1ccc2nc3cc(Cl)ccc3c(Nc3nccs3)c2c1 | 14% | 90% (active) | 95.1% (active) | 12% | 93% (active) | 70% (active) | 13% | 90% (active) | 94.4% (active) | 9% | 87% (active) | 58.5% | 6% | 96% (active) | 94.5% (active) | 6% | 94% (active) | 88.2% (active)
O=C(CC1(O)C(=O)Nc2c(Cl)cc(Cl)cc21)c1ccc(Br)cc1Br (configuration not stated) | 55% | 98% (active) | 92.3% (active) | 96% (active) | 99% (active) | 90.8% (active) | 97% (active) | 92% (active) | 91.3% (active) | 94% (active) | 93% (active) | 90.7% (active) | 97% (active) | 93% (active) | 93.8% (active) | 58% | 98% (active) | 92.2% (active)
c1ccc(-c2ccc(-c3ccc(C4=NCCN4)cc3)o2)cc1 | 13% | 91% (active) | 95.7% (active) | 16% | 79% (active) | 95% (active) | -1% | 51% | 96.8% (active) | -21% | 70% (active) | 89% (active) | 4% | 86% (active) | 95.8% (active) | 3% | 95% (active) | 97.5% (active)
CCCCCCCCCCOC1C(C(O)CNCCCN(C)C)OC2OC3(CCCCC3)OC21 (configuration not stated) | 1% | 97% (active) | 91.9% (active) | -27% | 98% (active) | 93.2% (active) | 7% | 98% (active) | 91% (active) | 21% | 97% (active) | 90.3% (active) | -24% | 98% (active) | 89% (active) | 5% | 97% (active) | 90.2% (active)
COc1ccccc1C1c2cc3c(cc2OC2(OC)COC(=O)C12)OCO3 (configuration not stated) | 24% | 58% | 9.85% | 22% | 42% | 0% | 11% | 42% | 1.95% | 20% | 35% | 17% | 32% | 54% | 17.2% | 23% | 69% | 22%
Cc1cccc(-c2nnc(-c3cccc(C)c3)o2)c1 | 39% | 44% | 54.8% | 30% | 43% | 14.7% | 19% | 47% | 63.6% | 53% | 33% | 43.2% | 54% | 66% | 55% | 32% | 44% | 23.4%
CCOC(=O)/C(=C\c1ccc(Br)cc1)C(C)=O | 28% | 98% (active) | 92.5% (active) | 29% | 99% (active) | 94.2% (active) | 48% | 98% (active) | 93.5% (active) | 34% | 98% (active) | 92.5% (active) | 71% (active) | 99% (active) | 92.3% (active) | 70% (active) | 99% (active) | 91.7% (active)

Source: PubChem BioAssay (NCI)
